Experimental data: PubChem BioAssay (EPA / NIEHS)
The source made the active and inactive calls. The calls were made as follows: active = hit-call score of the fitted dose curve at least 0.9, where 1 is the maximum; inactive = score below 0.9.

What was measured:
[1] = read-out: Transforming growth factor beta 1 (TGFb1), TGFB1 (gene 7040); test: BSK_KF3CT_TGFb1: BioMAP Diversity Plus: KF3CT Assay for Transforming growth factor beta 1 (TGFb1) Biomarker Activity (AID 2283072); conditions: primary human keratinocytes with fibroblasts; actives raise or lower the signal
Procedure, shortened: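 Human keratinocyte plus foreskin fibroblast primary co-culture, dosed with chemical for 24 h. TGF-b1 quantified by ELISA. Activity fitted bidirectionally against DMSO negative control as baseline.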

[2] = read-out: C-C motif chemokine 2 (Homo sapiens) (UniProt P13500); test: BSK_KF3CT_MCP1: BioMAP Diversity Plus: KF3CT Assay for Monocyte Chemoattractant Protein 1 (MCP1/CCL2) Biomarker Activity (AID 2283073); conditions: primary human keratinocytes with fibroblasts; actives raise or lower the signal
Procedure, shortened: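 Human keratinocyte–foreskin fibroblast co-culture; MCP-1 measured by ELISA 24 h after dosing. Bidirectional fit vs DMSO; cytotoxicity tracked by SRB total protein in parallel cultures.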

[3] = read-out: Matrix Metallopeptidase 9 (MMP9), MMP9 (gene 4318); test: BSK_KF3CT_MMP9: BioMAP Diversity Plus: KF3CT Assay for Matrix Metallopeptidase 9 (MMP9) Biomarker Activity (AID 2283074); conditions: primary human keratinocytes with fibroblasts; actives raise or lower the signal;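 as to AC50: MMP9 protein level quantified by ELISA in the co-culture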
Procedure, shortened: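 Keratinocyte plus foreskin fibroblast human primary skin co-culture was dosed with chemical and MMP-9 was quantified by ELISA 24 h later. Bidirectional curve fitting used DMSO as negative control and activity baseline.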

[4] = read-out: urokinase plasminogen activator (uPA), PLAU (gene 5328); test: BSK_KF3CT_uPA: BioMAP Diversity Plus: KF3CT Assay for urokinase plasminogen activator (uPA) Biomarker Activity (AID 2283075); conditions: primary human keratinocytes with fibroblasts; actives raise or lower the signal
Procedure, shortened: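 Human keratinocyte plus foreskin fibroblast primary co-culture exposed to chemical for 24 h. uPA levels were quantified by ELISA, and activity was fitted bidirectionally against a DMSO negative-control baseline.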

CD40, CD40 (gene 958) [5] = test: BSK_LPS_CD40: BioMAP Diversity Plus: LPS Assay for CD40 Biomarker Activity (AID 2283076); conditions: primary human HUVEC with PBMC; actives raise or lower the signal
Procedure, shortened: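 HUVEC plus PBMC co-culture stimulated with LPS; CD40 quantified by ELISA 24 h after compound dosing. Fitting was bidirectional relative to DMSO. SRB staining of parallel cultures flagged overt cytotoxicity.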

[6] = read-out: E-selectin (Homo sapiens) (UniProt P16581); test: BSK_LPS_Eselectin: BioMAP Diversity Plus: LPS Assay for Eselectin Biomarker Activity (AID 2283077); conditions: primary human HUVEC with PBMC; actives raise or lower the signal
Procedure, shortened: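 Human umbilical vein endothelial cells co-cultured with PBMC under LPS stimulation; cell-surface E-selectin measured by ELISA 24 h after dosing. Change in either direction versus DMSO, with SRB total-protein staining in parallel cultures for cytotoxicity.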

[7] = read-out: Interleukin-8 (IL8), CXCL8 (gene 3576); test: BSK_LPS_IL8: BioMAP Diversity Plus: LPS Assay for Interleukin-8 (IL8) Biomarker Activity (AID 2283078); conditions: primary human HUVEC with PBMC; actives raise or lower the signal
Procedure, shortened: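 Human umbilical vein endothelial cells co-cultured with PBMC, LPS-stimulated, exposed to compound for 24 h. IL-8 quantified by ELISA; fitted in both directions against DMSO, with SRB total-protein staining of parallel cultures for cytotoxicity.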

[8] = read-out: Interleukin-1 alpha (IL1a), IL1A (gene 3552); test: BSK_LPS_IL1a: BioMAP Diversity Plus: LPS Assay for Interleukin-1 alpha (IL1a) Biomarker Activity (AID 2283080); conditions: primary human HUVEC with PBMC; actives raise or lower the signal
Procedure, shortened: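 Human umbilical vein endothelial cells co-cultured with PBMC and stimulated with LPS; IL-1a measured by ELISA 24 h after dosing. Bidirectional fitting against DMSO; cytotoxicity checked by SRB staining in parallel cultures.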

[9] = read-out: Monocyte Chemoattractant Protein-1 (MCP1), CCL2 (gene 6347); test: BSK_LPS_MCP1: BioMAP Diversity Plus: LPS Assay for Monocyte Chemoattractant Protein-1 (MCP1) Biomarker Activity (AID 2283081); conditions: primary human HUVEC with PBMC; actives raise or lower the signal;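 as to AC50: secreted MCP-1 protein quantified by ELISA in culture supernatant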
Procedure, shortened: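 Human umbilical vein endothelial cells co-cultured with PBMC, LPS-stimulated; secreted MCP-1 measured by ELISA 24 h after compound addition. Bidirectional curve fitting against DMSO baseline; SRB total-protein staining in parallel cultures for cytotoxicity.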

[10] = BSK_LPS_PGE2: BioMAP Diversity Plus: LPS Assay for Prostaglandin E2 (PGE2) Biomarker Activity (AID 2283082); conditions: primary human HUVEC with PBMC; actives raise or lower the signal;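 as to AC50: secreted prostaglandin E2 measured by ELISA in LPS-stimulated co-culture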
Procedure, shortened: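 HUVEC plus PBMC co-culture stimulated with LPS; secreted PGE2 quantified by ELISA 24 h after chemical dosing. Activity fitted bidirectionally against DMSO as negative control and baseline; parallel SRB total-protein staining served as cytotoxicity check.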

[11] = read-out: Macrophage colony-stimulating factor (MCSF), CSF1 (gene 1435); test: BSK_LPS_MCSF: BioMAP Diversity Plus: LPS Assay for Macrophage colony-stimulating factor (MCSF) Biomarker Activity (AID 2283083); conditions: primary human HUVEC with PBMC; actives raise or lower the signal
Procedure, shortened: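 HUVEC–PBMC co-culture, M-CSF measured by ELISA 24 h after chemical dosing. Fitted in both directions relative to DMSO as negative control; overt cytotoxicity assessed by SRB total-protein staining in parallel cultures.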

[12] = read-out: Tissue Factor, F3 (gene 2152); test: BSK_LPS_TissueFactor: BioMAP Diversity Plus: LPS Assay for Tissue Factor Biomarker Activity (AID 2283084); conditions: primary human HUVEC with PBMC; actives raise or lower the signal
Procedure, shortened: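 Human umbilical vein endothelial cells co-cultured with PBMC were dosed with compound. Cell-surface CD142 was measured by ELISA 24 h later. Activity was fitted bidirectionally against DMSO, with SRB total-protein staining in parallel cultures for cytotoxicity.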

[13] = read-out: Vascular cell adhesion molecule 1 (VCAM1), VCAM1 (gene 7412); test: BSK_LPS_VCAM1: BioMAP Diversity Plus: LPS Assay for Vascular cell adhesion molecule 1 (VCAM1) Biomarker Activity (AID 2283086); conditions: primary human HUVEC with PBMC; actives raise or lower the signal
Procedure, shortened: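 Human umbilical vein endothelial cells co-cultured with peripheral blood mononuclear cells under LPS stimulation were exposed to test chemical for 24 h. VCAM-1 levels were then measured by ELISA, with bidirectional curve fitting relative to DMSO as negative control and baseline.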

CD38, CD38 (gene 952) = test: BSK_SAg_CD38: BioMAP Diversity Plus: SAg Assay for CD38 Biomarker Activity (AID 2283087); conditions: primary human HUVEC with PBMC; actives raise or lower the signal
Procedure, shortened: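 Fluorescence ELISA of cell-surface CD38 served as the read-out, with either increase or decrease fitted against DMSO controls. Cells were a human umbilical vein endothelium plus PBMC co-culture under SEB/TSST-1 stimulation, measured 24 h after dosing.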

CD40, CD40 (gene 958) [14] = test: BSK_SAg_CD40: BioMAP Diversity Plus: SAg Assay for CD40 Biomarker Activity (AID 2283088); conditions: primary human HUVEC with PBMC; actives raise or lower the signal
Procedure, shortened: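 HUVEC plus PBMC co-culture, superantigen-activated, with CD40 read by ELISA 24 h after dosing. Curves fitted in both directions against DMSO. Overt cytotoxicity checked by parallel SRB total-protein staining.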

CD69, CD69 (gene 969) = test: BSK_SAg_CD69: BioMAP Diversity Plus: SAg Assay for CD69 Biomarker Activity (AID 2283089); conditions: primary human HUVEC with PBMC; actives raise or lower the signal;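 as to AC50: cell surface CD69 protein quantified by ELISA with fluorescence detection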
Procedure, shortened: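 HUVEC co-cultured with PBMC were dosed with chemical, and CD69 was measured by ELISA with fluorescence read-out 24 h later. Bidirectional curve fitting used DMSO as negative control and activity baseline.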

[15] = read-out: Monocyte Chemoattractant Protein-1 (MCP1), CCL2 (gene 6347); test: BSK_SAg_MCP1: BioMAP Diversity Plus: SAg Assay for Monocyte Chemoattractant Protein-1 (MCP1) Biomarker Activity (AID 2283090); conditions: primary human HUVEC with PBMC; actives raise or lower the signal
Procedure, shortened: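 MCP-1 levels in the endothelial–PBMC SAg co-culture were quantified by ELISA at 24 h post-dosing; both increases and decreases versus DMSO scored. Cytotoxicity monitored by SRB total protein in parallel cultures.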

[16] = BSK_LPS_SRB: Viability Assessment in the BioMAP Diversity Plus: LPS Assay (AID 2283079); conditions: primary human HUVEC with PBMC;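 also: total protein by sulforhodamine B absorbance as a cytotoxicity measure; measured one day after compound addition; fitted in both directions against DMSO so loss or gain of signal counts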
Procedure, shortened: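 Co-culture of human umbilical vein endothelial cells and PBMC, read 24 h after dosing. Total protein by 0.1% SRB staining after 10% TCA fixation, absorbance at 560 nm; bidirectional fit against DMSO.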

[17] = read-out: Tumor necrosis factor (Homo sapiens) (UniProt P01375); test: BSK_LPS_TNFa: BioMAP Diversity Plus: LPS Assay for Tumour Necrosis Factor alpha (TNFa) Biomarker Activity (AID 2283085); conditions: primary human HUVEC with PBMC; actives raise or lower the signal
Procedure, shortened: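 Human umbilical vein endothelial cells co-cultured with PBMC were exposed to test chemical and TNFa measured by ELISA 24 h after dosing. Bidirectional curve fitting was done relative to DMSO as negative control and baseline.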

Measured: AC50

E-selectin (Homo sapiens), sequence (P16581 whole entry, looked up): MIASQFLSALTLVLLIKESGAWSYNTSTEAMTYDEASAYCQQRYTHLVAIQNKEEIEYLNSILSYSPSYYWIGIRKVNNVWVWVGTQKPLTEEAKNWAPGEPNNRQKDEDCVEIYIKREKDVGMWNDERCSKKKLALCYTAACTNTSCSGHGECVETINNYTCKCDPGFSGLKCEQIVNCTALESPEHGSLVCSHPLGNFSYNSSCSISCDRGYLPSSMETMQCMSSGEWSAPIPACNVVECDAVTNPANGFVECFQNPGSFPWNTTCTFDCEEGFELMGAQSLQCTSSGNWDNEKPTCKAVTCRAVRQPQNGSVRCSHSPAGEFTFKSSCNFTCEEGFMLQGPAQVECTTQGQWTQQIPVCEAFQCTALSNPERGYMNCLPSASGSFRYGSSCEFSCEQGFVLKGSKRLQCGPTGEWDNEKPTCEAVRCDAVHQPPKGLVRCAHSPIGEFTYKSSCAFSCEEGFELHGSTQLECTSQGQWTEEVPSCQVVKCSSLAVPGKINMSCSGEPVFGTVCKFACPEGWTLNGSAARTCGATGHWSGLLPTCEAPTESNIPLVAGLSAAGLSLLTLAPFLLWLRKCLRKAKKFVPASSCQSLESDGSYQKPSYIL
Tumor necrosis factor (Homo sapiens), sequence (P01375 whole entry, looked up): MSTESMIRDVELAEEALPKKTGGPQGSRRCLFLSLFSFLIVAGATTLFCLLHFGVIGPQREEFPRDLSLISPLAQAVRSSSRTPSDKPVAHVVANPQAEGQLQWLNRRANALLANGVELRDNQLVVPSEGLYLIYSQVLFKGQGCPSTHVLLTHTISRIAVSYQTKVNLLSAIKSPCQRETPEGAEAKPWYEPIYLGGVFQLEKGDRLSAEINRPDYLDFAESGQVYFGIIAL

C(=NC1CCCCC1)=NC1CCCCC1
active: [1] 9.13 µM | [2] 29.4 µM | [3] 12.6 µM | [4] 28.8 µM | CD40, CD40 (gene 958) [5] 27.4 µM | [6] 34.9 µM | [7] 30.9 µM | [8] 29.4 µM | [9] 30 µM | [11] 20 µM | [12] 34.8 µM | [13] 30.4 µM | CD38, CD38 (gene 952) 14.1 µM | CD40, CD40 (gene 958) [14] 17.3 µM | CD69, CD69 (gene 969) 7.97 µM | [15] 19.3 µM
inactive: [10]

C[C@@H]1C[C@@H]([C@H](O)CC2CC(=O)NC(=O)C2)C(=O)[C@@H](C)C1
active: [1] 2.79 µM | [2] 0.991 µM | [3] 4.67 µM | [4] 13.2 µM | CD40, CD40 (gene 958) [5] 3.35 µM | [6] 1.77 µM | [7] 6.73 µM | [16] 6.14 µM | [9] 7.05 µM | [10] 5.67 µM | [11] 4.48 µM | [12] 17.9 µM | [13] 9.45 µM | CD38, CD38 (gene 952) 6.11 µM | CD40, CD40 (gene 958) [14] 2.6 µM | CD69, CD69 (gene 969) 6.63 µM | [15] 7.88 µM

CCOP(=S)(OCC)SCSP(=S)(OCC)OCC
active: [11] 2.72 µM
not listed: [8] | [17]
inactive: all other assays above

COP(=S)(OC)Oc1ccc(S(=O)(=O)N(C)C)cc1
not listed: [8] | [16]
inactive: all other assays above

CC(=O)[O][Hg][c]1ccccc1
active: [1] 0.146 µM | [3] 0.189 µM | [4] 0.625 µM | CD40, CD40 (gene 958) [5] 1.62 µM | [6] 3.35 µM | [7] 6.47 µM | [9] 1.7 µM | [10] 0.149 µM | [11] 0.989 µM | [12] 1.99 µM | [17] 1.62 µM | [13] 2.4 µM | CD38, CD38 (gene 952) 0.56 µM | CD40, CD40 (gene 958) [14] 1.46 µM | CD69, CD69 (gene 969) 1.39 µM | [15] 1.04 µM

CCCCC(CC)CO[N+](=O)[O-] (stereo not drawn)
active: [2] 30.4 µM | [3] 34.7 µM | [4] 35.3 µM
not listed: [16]
inactive: all other assays above

CC(C)CCCCCCOC(=O)c1ccccc1C(=O)OCCCCCCC(C)C
not listed: [8] | [16] | [17]
inactive: all other assays above
